{"source": "PubChem BioAssay AID1053175", "about": "(ICCB-Longwood Screening Facility, Harvard Medical School, 2014)", "note": "Several values for one entry are separate records, joined by “and”; a condition that tells them apart may be missing. Identical values can stand only once. The campaign covered roughly 330,000 compounds. About 700 (0.21%) were called active. For the sample, actives were picked, then their nearest neighbours and some compounds at random. A number with no mark means an inactive call.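 The calls were made as follows: active = OD600 absorbance below the run mean of sample wells minus 3.6 SD, in any replicate (cut at about 0.56 in these data); inactive = the rest.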", "data": [{"assay": "E. coli growth inhibition, primary screen, OD600 (AID 1053175)", "conditions": "Escherichia coli growth, OD600, 23 h; stronger effect = lower value", "values": [{"molecule": "O=C(NN=C/C(Br)=C\\c1ccccc1)c1n[nH]c2c1CCC2", "OD600 absorbance": 0.619}, {"molecule": "COC(=O)c1ccc(C=NNC(=O)C2CC(=O)N(c3ccc(F)cc3)C2)cc1", "note": "(stereo not given)", "OD600 absorbance": 0.657}, {"molecule": "CC(=NNC(=O)C1CC1)c1ccc(NC(=O)c2ccc(Br)o2)cc1", "OD600 absorbance": 0.697}, {"molecule": "Cc1ccc(C=NNC(=O)Cn2cnc3ccccc32)o1", "OD600 absorbance": 0.676}, {"molecule": "CC(=O)Nc1ccc(C(C)=NNC(=O)c2ccc(-c3ccccc3)cc2)cc1", "OD600 absorbance": 0.685}, {"molecule": "O=C(NN=C1CC(c2ccccc2)Oc2ccccc21)c1ccc(O)cc1", "note": "(stereo not given)", "OD600 absorbance": 0.541}, {"molecule": "CCc1ccc(NC(=O)CC(C)=NNC(=O)OCc2ccc(OC)cc2)cc1", "OD600 absorbance": 0.657}, {"molecule": "Cn1ccc(=Nc2ccc(NC(=O)c3ccc(N=c4ccn(C)c5ccc([N+](=O)[O-])cc45)cc3)cc2)cc1", "OD600 absorbance": "0.104 (active)"}, {"molecule": "Cc1nnc(SCC2=C(C(=O)O)N3C(=O)C(NC(=O)Cn4nc(C)c(Cl)c4C)C3SC2)s1", "note": "(stereo not given)", "OD600 absorbance": "0.488 (active)"}, {"molecule": "CC1COc2ccccc2N1C(=O)c1ccc(F)cc1", "note": "(stereo not given)", "OD600 absorbance": 0.65}, {"molecule": "COc1c(N2CCN(C(=S)Nc3ccccc3F)C(C)C2)c(F)cc2c(=O)c(C(=O)O)cn(C3CC3)c12", "note": "(stereo not given)", "OD600 absorbance": "0.071 (active)"}, {"molecule": "CCC(C)N1CCC2(CC1)N=c1c(c3c4c5c(C)c(O)c3c(O)c1=NC(=O)C(C)=CC=CC(C)C(O)C(C)C(O)C(C)C(OC(C)=O)C(C)C(OC)C=CO[C@@](C)(O5)C4=O)N2", "note": "(stereo not given in full)", "OD600 absorbance": "0.076 (active)"}, {"molecule": "OCC1(CCOc2ccccc2)CCN(Cc2cn[nH]c2-c2ccccc2)CC1", "OD600 absorbance": 0.675}, {"molecule": "CCN1/C(=C/c2ccc3ccc(C)cc3[n+]2CC)Sc2ccccc21", "OD600 absorbance": "0.506 (active)"}, {"molecule": "CC(C(=O)N1CCNCC1)n1cc(CCC(=O)O)nn1", "note": "(stereo not given)", "OD600 absorbance": 0.694}, {"molecule": "O=C(NN=Cc1cccn1-c1cccc(C(=O)O)c1)Nc1ccccc1", "OD600 absorbance": 0.627}, {"molecule": "CC(C)(C)NC(=O)CCN(N=Cc1ccccc1F)C1=NS(=O)(=O)c2ccccc21", "OD600 absorbance": 0.627}, {"molecule": "CCN=c1scc(C)n1N=Cc1ccsc1", "OD600 absorbance": 0.697}, {"molecule": "Fc1ccc(N2CCN(Cc3cnc(Oc4ccc(Br)cc4)s3)CC2)cc1", "OD600 absorbance": 0.726}, {"molecule": "Cc1cccc(NC(=S)NC23CN4CN(CN(C4)C2)C3)c1", "OD600 absorbance": 0.691}, {"molecule": "CC(=NNC(=O)c1c[nH]c2ccccc12)c1ccccn1", "OD600 absorbance": 0.586}, {"molecule": "CC(C)C[C@H](NC(=O)Nc1cccc(C(F)(F)F)c1)C(=O)O", "OD600 absorbance": 0.689}, {"molecule": "COc1ccc(CN2C(CC(=O)O)c3ccccc3S2(=O)=O)cc1", "note": "(stereo not given)", "OD600 absorbance": 0.676}, {"molecule": "CCOc1ccc(Br)cc1C(=O)NN=Cc1c[nH]c2ccccc12", "OD600 absorbance": 0.686}, {"molecule": "COc1cc(C=Nn2cnnc2)ccc1OCCOc1ccccc1", "OD600 absorbance": 0.782}, {"molecule": "COc1cc(C(C)=NNC(=O)c2cccc(S(=O)(=O)N3CCCC3)c2)cc(OC)c1OC", "OD600 absorbance": 0.705}, {"molecule": "Cc1occc1C(=O)NN=Cc1cccc2ccccc12", "OD600 absorbance": 0.677}, {"molecule": "CC(Oc1ccccc1)C(=O)NN=Cc1ccccn1", "note": "(stereo not given)", "OD600 absorbance": 0.654}, {"molecule": "CC(NC(=O)COc1ccc(C=NNC(=O)C(=O)Nc2ccccc2Br)cc1)c1ccccc1", "note": "(stereo not given)", "OD600 absorbance": 0.788}, {"molecule": "Cc1c(C=O)c2ccccc2n1CC(=O)O", "OD600 absorbance": 0.701}, {"molecule": "Cc1ccc(C(=O)NN=Cc2c[nH]c3ccccc23)o1", "OD600 absorbance": 0.69}, {"molecule": "O=C(O)CC1c2cc(F)ccc2S(=O)(=O)N1Cc1ccccc1", "note": "(stereo not given)", "OD600 absorbance": 0.672}, {"molecule": "COc1cc(C=NNC(=O)c2ccc(=O)[nH]n2)cc(OC)c1OC", "OD600 absorbance": 0.774}, {"molecule": "Cc1c(CN2CCC(CO)(CCOc3ccccc3)CC2)[nH]c2ccc(Cl)cc12", "OD600 absorbance": "0.527 (active)"}, {"molecule": "COc1ccc(C(=O)NN=C(c2ccccc2)c2ccccn2)cc1", "OD600 absorbance": 0.68}, {"molecule": "COc1cc(C=NNC(=O)c2ccc3nc[nH]c3c2)ccc1O", "OD600 absorbance": 0.686}, {"molecule": "Cc1cccc(NC(=O)c2ccc([N+](=O)[O-])o2)c1", "OD600 absorbance": "0.475 (active)"}, {"molecule": "Clc1c(OCCCn2ccnc2)ccc2ccccc12", "OD600 absorbance": "0.49 (active)"}, {"molecule": "CCOC(=O)C1C2COc3ccccc3C2N2C(=O)N(c3cccc(Cl)c3)C(=O)[C@@]12C", "note": "(stereo not given in full)", "OD600 absorbance": "0.65 and 0.728"}, {"molecule": "COc1cc(C=NNC(=O)NC23CC4CC(CC(C4)C2)C3)ccc1OCC(N)=O", "OD600 absorbance": 0.652}, {"molecule": "COC(=O)c1cc(C(=O)NC(C)C2CC3CCC2C3)cc([N+](=O)[O-])c1", "note": "(stereo not given)", "OD600 absorbance": "0.52 (active)"}, {"molecule": "C=CCN1c2ccccc2[C@]23CC(C(=O)OC)N(C(=O)c4cc(C)oc4C)C2=NC(C(=O)OC)=C(C(=O)OC)C13", "note": "(stereo not given in full)", "OD600 absorbance": 0.651}, {"molecule": "O=C(CNC(c1ccccc1)c1ccccc1)Nc1ccc(F)cc1", "OD600 absorbance": 0.694}, {"molecule": "CCc1c(Nc2ccccc2C)nc(N)[nH]c1=O", "OD600 absorbance": 0.675}, {"molecule": "CC1(C)CC2CC(C)(CN2C=Nc2sc3c(c2C#N)CC(C)(C)NC3(C)C)C1", "note": "(stereo not given)", "OD600 absorbance": 0.649}, {"molecule": "O=C(/C=C/c1ccc([N+](=O)[O-])o1)NNC(=O)c1ccc(F)cc1", "OD600 absorbance": "0.428 (active)"}, {"molecule": "COC(=O)[C@]1(Cc2ccccc2)NC(c2ccc(-c3cc(C(C)=O)cs3)cc2)C2C(=O)N(C)C(=O)C21", "note": "(stereo not given in full)", "OD600 absorbance": 0.738}, {"molecule": "O=C(O)c1cc(O)c2c(c1)C(C1c3cc(C(=O)O)cc(O)c3C(=O)c3c(OC4OC(CO)C(O)C(O)C4O)cccc31)c1cccc(OC3OC(CO)C(O)C(O)C3O)c1C2=O", "note": "(stereo not given)", "OD600 absorbance": 0.667}, {"molecule": "c1ccc(Cc2ccc(OCCn3ccnc3)cc2)cc1", "OD600 absorbance": 0.583}, {"molecule": "O=C(Nc1nnc(COc2ccccc2)s1)Nc1ccccc1F", "OD600 absorbance": 0.649}]}]}
